Reference: PubChem BioAssay (NCATS)
Where “and” joins values, the source holds several entries; their conditions need not be identical. Equal values may be shown once. Records with an inconclusive call do not appear. Calls of active or inactive are those of the source. Calls come from the whole dose curve; as a rule, active = well fitted inhibition curve with a large enough effect; inconclusive = small, poorly fitted or top-dose-only effect; inactive = flat fitted curve, though single readings scatter.

Columns and labels:
Assay in all cases: Cytotoxic Profiling of Annotated Libraries Using Quantitative High-Throughput Screening (AID 1296008); note: nearly all actives have a fitted effect of over 60% in size
Conditions in all cases: Five cell lines viability, CellTiter-Glo ATP luminescence, 48-72 h; max response: hits give low values
CRL-7250 = normal cell line; tested on: CRL-7250
Outline: (§1)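 Cytotoxicity was measured as CellTiter-Glo ATP luminescence, read after 10 min at room temperature. Compound treatment of the cells lasted 48 or 72 hr at 37 degrees Celsius in a qHTS format.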

HEK293 = tested on: HEK293
Outline: as §1

HaCat = tested on: HaCat
Outline: as §1

KB-3-1 = tested on: KB-3-1
Outline: as §1

NIH3T3 = tested on: NIH3T3
Outline: as §1
% is set by controls: 0 for no effect and ±100 for the full control effect; potency is the fitted concentration of half-maximal effect.

C[C@@H]1C(=O)O[C@H]2[C@H](O)[C@@]34[C@@H]5OC(=O)[C@@]3(O[C@@H]3OC(=O)[C@@H](O)[C@@]34[C@H](C(C)(C)C)[C@H]5O)[C@@]12O
inactive: max response (CRL-7250) -6.45% | max response (HEK293) -8.33% | outcome (HaCat) | outcome (KB-3-1) | outcome (NIH3T3)

CO[C@@H]1[C@H](O)[C@@H](O[C@@H]2C[C@H]3CC[C@@H]4C(CC[C@]5(C)[C@@H](C6=CC(=O)OC6)CC[C@]45O)[C@@]3(C)[C@H](O)C2)O[C@H](C)[C@@H]1O[C@@H]1O[C@H](CO)[C@@H](O)[C@H](O)[C@H]1O (stereo not given in full)
inactive: outcome (NIH3T3)
active: Potency (CRL-7250) 109 nM | Potency (HEK293) 343 nM | Potency (HaCat) 769 nM | Potency (KB-3-1) 432 nM

Cc1cn(C[C@H](N)C(=O)O)c(=O)n(Cc2cc(-c3ccccc3)sc2C(=O)O)c1=O
inactive: max response (CRL-7250) -1.8% | max response (HEK293) -3.99% | max response (HaCat) -2.49% | outcome (KB-3-1) | outcome (NIH3T3)

CC(=O)OC1CC(O)C(C)(C)C2CC(OC(C)=O)C3(C)C(CCC4(C)C(c5ccoc5)C(=O)C5OC543)C12C (stereo not given)
inactive: max response (CRL-7250) -0.447% | max response (HEK293) -14.4% | max response (HaCat) -11.6% | max response (KB-3-1) 4.61% | outcome (NIH3T3)

C=C[C@H]1CN2CC[C@H]1C[C@@H]2[C@@H](O)c1ccnc2ccccc12
inactive: max response (CRL-7250) -1.31% | max response (HEK293) -22.7% | max response (HaCat) 1.51% | max response (KB-3-1) 5.41% and -18.8% | max response (NIH3T3) -3.21%

CC(=O)O[C@H]1C[C@@H](OC(C)=O)C(C)(C)C2C[C@@H](O)[C@]3(C)C(CC[C@@]4(C)[C@H](C5=CC(=O)OC5O)C[C@H]5O[C@]543)[C@]21C (stereo not given in full)
inactive: max response (CRL-7250) 2.14% | outcome (HEK293) | max response (HaCat) -10.3% | max response (KB-3-1) 6.85% | outcome (NIH3T3)
